Assay results: PubChem BioAssay (NCI)
The panel holds about 83,000 compounds, 20% with a hit somewhere; the sample as a whole holds those more often.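 Compound tested at a single concentration for 48 hours in 96-well plates; a percent growth value below 10 was scored as active.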 Unmarked numbers belong to inactive results. The source made the active and inactive calls.

Tested on: HL-60(TB) leukemia
Assay: NCI-60 one-dose screen, 48 h (100 = growth as untreated, 0 = no growth, -100 = all killed)
Conditions: 10 µM unless noted

Row | Compound | growth
1 | CC(C)(C)[Si](C)(C)OC1[C@@H](CNC(N)=O)O[C@@H](n2cnc3c(NC(=O)Nc4ccccc4)ncnc32)[C@H]1O[Si](C)(C)C(C)(C)C (stereo not given in full) | 52%
2 | CC1CCCCN1S(=O)(=O)c1ccc(CN=C=S)cc1 (stereo not given) | 75.9%
3 | CCOC(=O)c1cocc1C(=O)O | 80.9%
4 | O=C(CCN1CCCC1)Nc1ccc2c(NCCCCc3ccccc3)c3ccccc3nc2c1 | -62.3% (active)
5 | COc1ccc(-c2cc(C(=O)Nc3nc4cc(C)c(C)cc4s3)nc3cc(-c4ccccc4)nn23)cc1OC | 98.2%
6 | CC(C(=O)O)N1C(N)=NNC1c1ccccc1O (stereo not given) | 92.8%
7 | CCOC(=O)/C(C#N)=C(/C)C1CC1 | 110%
8 | N#C/C(=C\c1ccc(Cl)cc1)n1nnc2cc(F)c(F)cc21 | -19.4% (active)
9 | CC1(C)N=c2cc3c(cc2N1c1ccc(Cl)cc1)=Nc1ccccc1N3c1ccc(Cl)cc1 | -40.4% (active)
10 | CC(CCCC(=O)O)c1ccoc1 (stereo not given) | 97.6%
11 | O=C(O)c1cccc(S(=O)(=O)c2ccccc2)c1 | 92%
12 | O=c1[nH]c(N2CCC(Cc3ccccc3)CC2)nc2sc3c(c12)CCCC3 | 95.7%
13 | C#Cc1cccc(Nc2nc(C)nc3cc(NC(=O)CCl)ccc23)c1 | -58% (active)
14 | COc1ccc(NC2=C(Sc3nc(C)cc(C)n3)C(=O)N(Cc3ccccc3)C2=O)cc1Cl | 58.8% [30 µM]
15 | CC1(C)CCCC2=C1C(=O)N(SC(Cl)(Cl)Cl)C2=O | 76.1%
16 | C=C(C)[C@@H]1CC[C@]2(C(=O)NC(C)=O)CC[C@]3(C)[C@H](CC[C@@H]4[C@@]5(C)CCCNC(C)(C)[C@@H]5CC[C@]43C)[C@@H]12 | -51.2% (active)
17 | COC(=O)c1nc(-c2ccccc2)oc1S(=O)(=O)N1CCN(c2ccc(OC)cc2)CC1 | 21.8%
18 | CN1CCCN(CCNc2nccc(-c3c(-c4cccc(O)c4)nc4sccn34)n2)S1(=O)=O | 69.2%
19 | CN1CCN(Cc2ccc(NC(=O)c3cncc(C#Cc4ccc(N)nc4)c3)cc2C(F)(F)F)CC1 | -38.5% (active)
20 | COc1ccc(/C=c2\nc3n(-c4ccccc4)c4nc5c6c(sc5c(=N)n4n-3c2=O)CCCC6)cc1 | 101%

Row | Compound | growth
21 | Cc1ccc(C(=O)NN2C(=O)CSC2c2ccc(Cl)cc2)cn1 (stereo not given) | 139%
22 | O=C(C1CCCCC1)[C@@H]1[C@]2(C(=O)NC3CCCCC32)[C@@H]2CCCN2[C@@]12C(=O)NC1CCC(Cl)CC12 (stereo not given in full) | -65.9% [100 µM] (active)
23 | Cc1nc2ccccc2c(/C=C/c2ccc(Cl)cc2)c1C(=O)/C=C/c1ccc(C(F)(F)F)cc1 | -37% (active)
24 | Cc1cc(C)c(-c2c(O)c(Br)c(-c3c(C)cc(C)c(Br)c3C)c(O)c2Br)c(C)c1Br | 27.3%
25 | CCCCc1nc(Cl)c(C2CC(c3ccc(S(N)(=O)=O)cc3)=NN2c2ccc(C#N)cc2)[nH]1 (stereo not given) | 92.7%
26 | CCN(CC)N=Nc1nn(C(=O)Nc2ccc(Cc3ccccc3)cc2)c2ccc(Cl)cc12 | 60.4%
27 | CNC=O | 89.6%
28 | COc1cc(/C=C/c2cc(O)c(C(C)=O)c(O)c2)cc2c1O[C@]1(C)CC[C@@H](O)C(C)(C)[C@H]1C2 | 28.1%
29 | CC/C=C\C=C/C(=O)N/C=C/CC1Cc2cccc(O)c2C(=O)O1 (stereo not given) | 17.4%
30 | CNc1cc(C(=O)O)nc(NC)n1 | 105%
31 | Nc1c(CNCc2nnn(Cc3ccccc3)c2N)nnn1Cc1ccccc1 | 103%
32 | Cc1occc1-c1n[nH]c(=S)n1N1C(=O)CSC1=S | 99.2%
33 | Cc1cc(N(CCCNc2ccnc3cc(Cl)ccc23)Cc2ccc3c(c2)OCO3)nc(N2CCCCC2)n1 | -68.4% (active)
34 | Oc1ccc(N=Nc2ccccn2)c(O)c1 | -37.3% (active)
35 | N#CN1CCC[C@H]1C(=O)N1CCc2c(-c3[nH]nc4ncccc34)cccc21 | -30.7% (active)
36 | N=C(N)c1ccc(-c2ccc(-c3ccc(Cl)c(Cl)c3)o2)cc1 | -45.5% (active)
37 | CC(=O)N(Cc1ccccc1)c1nc2ccc(O)c(CN(C)C)c2s1 | 105%
38 | CC(=O)O[C@H]1CC[C@]2(C)[C@H]3C(=O)C=C4[C@@H]5C[C@](C)(C(=O)N6CCCNCC6)CC[C@]5(C)CC[C@@]4(C)[C@]3(C)CC[C@H]2C1(C)C | -61.9% (active)
39 | CS(=O)(=O)Nc1ccc(OCc2nnc(-c3ccc(Cl)cc3)o2)c(F)c1 | 115%
40 | CC1(C)CC2=C3C=C[C@@H]4[C@@]5(C)CC[C@H](O)C(C)(C)[C@@H]5CC[C@@]4(C)[C@]3(C)CC[C@@]2(C(=O)O)CC1=O | 39%
